Source: PubChem BioAssay (Tox21)
Results filed as inconclusive are left out. Where a call stands in place of a potency, no number is given. The source holds several records for some structures; these can differ, active in one and inactive in another. Activity calls are given as the source filed them. Unless noted, calls follow the shape of the full dose curve.

Columns and labels:
[1] = Nuclear factor erythroid 2-related factor 2/antioxidant responsive element (Nrf2/ARE) small molecule agonists: qHTS cell viability counter screen in human keratinocytes (AID 1919968; active = well fitted curve in the direction sought with a large enough effect in the repeat runs; an effect the other way counts as inactive or inconclusive; also: nearly all actives have a fitted effect of over 55% in size)
Method in brief: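 Parallel cytotoxicity read: KeratinoSens HaCaT cells, compound treatment 23 h, viability by CellTiter-Fluor fluorescence 1 h post-reagent.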

[2] = Nuclear factor erythroid 2-related factor 2/antioxidant responsive element (Nrf2/ARE) small molecule agonists: luciferase reporter gene qHTS assay in human keratinocytes (AID 1919969); also: nearly all actives have a fitted effect of over 35% in size
[3] = target: Gonadotropin-releasing hormone receptor (Homo sapiens) (UniProt P30968); test: Human gonadotropin-releasing hormone receptor (GnRHR) small molecule agonists, calcium flux assay in GnRHR-HEK293 cells (AID 1920063); also: nearly all actives have a fitted effect of over 35% in size
Chain of Gonadotropin-releasing hormone receptor (Homo sapiens) (P30968 whole entry, looked up): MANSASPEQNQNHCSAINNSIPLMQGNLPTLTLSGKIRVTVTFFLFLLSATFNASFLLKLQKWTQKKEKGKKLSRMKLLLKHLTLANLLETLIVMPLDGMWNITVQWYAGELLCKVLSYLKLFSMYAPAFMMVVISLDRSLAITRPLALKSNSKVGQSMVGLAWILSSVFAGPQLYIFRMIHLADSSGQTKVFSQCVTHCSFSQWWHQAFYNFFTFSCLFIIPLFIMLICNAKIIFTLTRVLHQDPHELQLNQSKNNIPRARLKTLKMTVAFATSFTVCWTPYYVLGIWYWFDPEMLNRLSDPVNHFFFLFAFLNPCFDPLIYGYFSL
Method in brief: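 Calcium flux, agonist mode, human GnRHR stably integrated in HEK293; dye 1 h at 37 C before compound; Ex/Em=480/540 kinetic read, 3 min; 15 concentrations, triplicate.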

[4] = target: KiSS-1 receptor (Homo sapiens) (UniProt Q969F8); test: Human kisspeptin (KISS1R) small molecule agonists, calcium flux assay in KISS1R-HEK293 cells (AID 1920064; active = well fitted curve in the direction sought with a large enough effect in the repeat runs; an effect the other way counts as inactive or inconclusive)
Chain of KiSS-1 receptor (Homo sapiens) (Q969F8 whole entry, looked up): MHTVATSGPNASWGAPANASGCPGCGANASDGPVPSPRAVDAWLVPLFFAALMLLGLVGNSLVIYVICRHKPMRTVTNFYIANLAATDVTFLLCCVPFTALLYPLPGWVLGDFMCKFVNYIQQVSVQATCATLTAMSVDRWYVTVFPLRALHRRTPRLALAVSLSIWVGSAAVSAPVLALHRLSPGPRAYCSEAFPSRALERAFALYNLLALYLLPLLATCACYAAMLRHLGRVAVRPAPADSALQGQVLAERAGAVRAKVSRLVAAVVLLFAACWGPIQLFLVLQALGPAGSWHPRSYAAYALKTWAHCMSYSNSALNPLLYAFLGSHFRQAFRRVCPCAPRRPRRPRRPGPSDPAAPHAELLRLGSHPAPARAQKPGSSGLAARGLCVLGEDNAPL
Method in brief: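 Triplicate 15-concentration series were applied to dye-loaded human KISS1R HEK293 cells, and agonist-evoked calcium fluorescence was captured for 3 min.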

[5] = G protein-coupled receptor (GPCR) small molecule agonists, calcium flux assay: HEK293 wild type cell line counter screen (AID 1920065)
Method in brief: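 Non-specific calcium responders were flagged by adding DMSO-dissolved compounds to dye-loaded cells and reading 480/540 nm fluorescence each second for 3 min; ATP served as positive control.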

[6] = p53 small molecule agonists, cell-based qHTS assay with human liver microsomes (AID 1963577)
Method in brief: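 Compounds act here after metabolic activation: human liver microsomes and NADPH, both at 0.5 mg/mL final, were co-added to p53RE-bla cells. Incubation ran 16 h at 37 C, followed by LiveBLAzer detection.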

[7] = p53 small molecule agonists, cell-based qHTS assay with rat liver microsomes (AID 1963578)
Method in brief: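 Read-out is beta-lactamase reporter fluorescence (LiveBLAzer, 2 h, room temperature, dark) in p53RE-bla cells treated 16 h at 37 C with compound, rat liver microsomes and NADPH, both 0.5 mg/mL final.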

[8] = p53 small molecule agonists, cell-based qHTS assay with human liver microsomes: qHTS cell viability counter screen (AID 1963579); also: nearly all actives have a fitted effect of over 45% in size
Method in brief: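 Cells carrying the p53 response-element beta-lactamase reporter are treated for 16 h at 37 C with test compounds in the presence of human liver microsomes and NADPH (both 0.5 mg/mL final); ATP-based CellTiter-Glo luminescence then reports viability.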

[9] = p53 small molecule agonists, cell-based qHTS assay with rat liver microsomes: qHTS cell viability counter screen (AID 1963580); also: nearly all actives have a fitted effect of over 45% in size
Method in brief: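 After the beta-lactamase ratio was read, CellTiter-Glo was added to the same wells and luminescence measured at 30 min; cells had been treated 16 h at 37 C with compounds, rat liver microsomes and NADPH (0.5 mg/mL final each).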

[10] = p53 small molecule agonists, cell-based qHTS assay: qHTS cell viability counter screen (AID 1963581); also: nearly all actives have a fitted effect of over 45% in size
Method in brief: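 Multiplexed with the reporter read, a CellTiter-Glo step (30 min, room temperature) gauges ATP-based viability of HCT-116 p53RE-bla cells after 16 h compound incubation at 37 C.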

[11] = p53 small molecule agonists, cell-based qHTS assay (AID 1963582; active = well fitted activation curve with a large enough effect in the signal ratio in the repeat runs, not every such curve was filed as active; the % refers to the signal ratio)
Method in brief: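 Beta-lactamase reporter cells (p53RE-bla) treated with compounds for 16 h at 37 C; FRET substrate, 2 h, room temperature; fluorescence intensity.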

[12] = target: 5-hydroxytryptamine receptor 2A (Homo sapiens) (UniProt P28223); test: 5-hydroxytryptamine receptor 2A (HTR2A) small molecule antagonists, cell-based qHTS assay (AID 1963586); also: nearly all actives have a fitted effect of over 45% in size; also: potency is read from the fitted curve at half-maximal effect
Chain of 5-hydroxytryptamine receptor 2A (Homo sapiens) (P28223 whole entry, looked up): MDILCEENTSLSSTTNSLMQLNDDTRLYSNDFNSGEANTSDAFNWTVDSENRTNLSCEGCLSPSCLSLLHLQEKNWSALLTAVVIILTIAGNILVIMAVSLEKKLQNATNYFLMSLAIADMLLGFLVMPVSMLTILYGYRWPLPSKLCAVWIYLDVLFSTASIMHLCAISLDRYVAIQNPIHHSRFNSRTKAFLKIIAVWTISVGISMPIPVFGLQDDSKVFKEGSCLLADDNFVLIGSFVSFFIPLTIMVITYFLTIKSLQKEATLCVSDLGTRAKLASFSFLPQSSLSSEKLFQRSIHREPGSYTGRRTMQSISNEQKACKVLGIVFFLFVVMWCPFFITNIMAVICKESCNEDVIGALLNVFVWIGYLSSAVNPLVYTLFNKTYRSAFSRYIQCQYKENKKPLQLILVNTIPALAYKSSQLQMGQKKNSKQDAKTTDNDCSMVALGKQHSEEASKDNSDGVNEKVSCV
Method in brief: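 CHO cells stably expressing human HTR2A were plated for 18 h at 37 C, then loaded with calcium dye for 1 h. Compounds were preincubated 5 min at room temperature before DOI (4 nM solution) was added. Kinetic fluorescence was read for 3 min.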

[13] = target: 5-hydroxytryptamine receptor 2A (Homo sapiens) (UniProt P28223); test: 5-hydroxytryptamine receptor 2A (HTR2A) small molecule agonists, cell-based qHTS assay (AID 1963587); also: nearly all actives have a fitted effect of over 30% in size
Method in brief: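 CHO cells stably expressing human HTR2A, plated 18 h, loaded with calcium dye 1 h at 37 C. Agonist mode: compounds added and intracellular calcium fluorescence recorded kinetically for 2 min at 1 sec intervals.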

[14] = target: Muscarinic acetylcholine receptor M1 (Homo sapiens) (UniProt P11229); test: Cholinergic receptor muscarinic 1 (CHRM1) small molecule antagonists, cell-based qHTS assay (AID 1963588); also: nearly all actives have a fitted effect of over 40% in size; also: potency is read from the fitted curve at half-maximal effect
Chain of Muscarinic acetylcholine receptor M1 (Homo sapiens) (P11229 whole entry, looked up): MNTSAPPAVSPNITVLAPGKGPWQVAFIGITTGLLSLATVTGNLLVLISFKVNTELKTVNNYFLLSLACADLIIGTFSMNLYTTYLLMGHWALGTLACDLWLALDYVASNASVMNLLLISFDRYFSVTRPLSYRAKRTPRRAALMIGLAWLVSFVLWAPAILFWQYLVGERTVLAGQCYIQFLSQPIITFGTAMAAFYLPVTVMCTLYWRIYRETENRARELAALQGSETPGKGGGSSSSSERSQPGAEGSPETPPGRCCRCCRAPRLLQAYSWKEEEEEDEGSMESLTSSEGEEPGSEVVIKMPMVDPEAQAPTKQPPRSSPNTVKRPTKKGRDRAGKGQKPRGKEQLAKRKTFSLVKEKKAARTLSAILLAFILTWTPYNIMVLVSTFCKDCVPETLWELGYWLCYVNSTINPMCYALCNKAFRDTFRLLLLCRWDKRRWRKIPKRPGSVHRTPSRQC
Method in brief: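 Compounds were tested at 15 concentrations in three independent runs. Dye-loaded CHRM1-CHO cells were exposed 5 min at room temperature before stimulation by acetylcholine added at 50nM. Intracellular calcium was read kinetically on FDSS for 3 min.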

[15] = target: Muscarinic acetylcholine receptor M1 (Homo sapiens) (UniProt P11229); test: Cholinergic receptor muscarinic 1 (CHRM1) small molecule agonists, cell-based qHTS assay (AID 1963589); also: nearly all actives have a fitted effect of over 35% in size
Method in brief: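 qHTS, 15-point titration, 3 independent runs: compounds pin-transferred onto dye-loaded CHRM1-CHO cells (human M1), calcium fluorescence followed every second to detect agonism.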

[16] = cAMP Responsive Elements (CRE) small molecule agonists, cell-based qHTS assay (AID 1963590)
Method in brief: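 Quantitative HTS for CRE agonists: HEK 293T CRE-bla cells, overnight plating, 3 h compound incubation at 37 C/5% CO2, then 2 h room-temperature LiveBLAzer B/G FRET substrate loading.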

[17] = cAMP Responsive Elements (CRE) small molecule antagonists, cell-based qHTS assay (AID 1963591; active = well fitted inhibition curve with a large enough effect in the signal ratio in the repeat runs, not every such curve was filed as active; the % refers to the signal ratio)
Method in brief: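 Fluorescence intensity from cleaved LiveBLAzer B/G substrate (2 h, room temperature) quantified CRE-bla activity in HEK 293T cells exposed 3 h to compound with 0.25 uM final NKH477.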

[18] = target: Beta-2 adrenergic receptor (Homo sapiens) (UniProt P07550); test: Adrenergic beta2 receptor (ADRB2) small molecule antagonists, cell-based qHTS assay (AID 1963592); also: series mostly up to about 92 µM; nearly all actives have a fitted effect of over 50% in size
Chain of Beta-2 adrenergic receptor (Homo sapiens) (P07550 whole entry, looked up): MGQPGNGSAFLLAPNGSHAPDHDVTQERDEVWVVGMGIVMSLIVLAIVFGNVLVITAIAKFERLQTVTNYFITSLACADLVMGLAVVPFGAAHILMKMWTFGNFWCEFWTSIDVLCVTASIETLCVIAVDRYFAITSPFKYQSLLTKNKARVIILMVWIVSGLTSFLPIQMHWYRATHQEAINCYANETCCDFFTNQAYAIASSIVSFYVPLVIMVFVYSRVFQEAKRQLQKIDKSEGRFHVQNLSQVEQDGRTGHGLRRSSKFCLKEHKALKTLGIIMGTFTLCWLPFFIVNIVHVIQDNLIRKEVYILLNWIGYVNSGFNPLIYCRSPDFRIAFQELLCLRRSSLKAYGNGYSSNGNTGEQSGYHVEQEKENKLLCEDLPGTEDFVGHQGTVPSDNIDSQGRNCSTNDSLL
Method in brief: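 Assay format: CHO-ADRB2 cells, 18-20hr seeding at 37C/5% CO2, then compound plus 1nM isoproterenol agonist mix for 0.5hr RT. Homogeneous time-resolved fluorescence cAMP detection after 1hr, expressed as 665/615 nm ratio.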

[19] = target: D(2) dopamine receptor (Homo sapiens) (UniProt P14416); test: Dopamine D2 receptor (DRD2) small molecule agonists, cell-based qHTS assay (AID 1963594); also: nearly all actives have a fitted effect of over 35% in size
Chain of D(2) dopamine receptor (Homo sapiens) (P14416 whole entry, looked up): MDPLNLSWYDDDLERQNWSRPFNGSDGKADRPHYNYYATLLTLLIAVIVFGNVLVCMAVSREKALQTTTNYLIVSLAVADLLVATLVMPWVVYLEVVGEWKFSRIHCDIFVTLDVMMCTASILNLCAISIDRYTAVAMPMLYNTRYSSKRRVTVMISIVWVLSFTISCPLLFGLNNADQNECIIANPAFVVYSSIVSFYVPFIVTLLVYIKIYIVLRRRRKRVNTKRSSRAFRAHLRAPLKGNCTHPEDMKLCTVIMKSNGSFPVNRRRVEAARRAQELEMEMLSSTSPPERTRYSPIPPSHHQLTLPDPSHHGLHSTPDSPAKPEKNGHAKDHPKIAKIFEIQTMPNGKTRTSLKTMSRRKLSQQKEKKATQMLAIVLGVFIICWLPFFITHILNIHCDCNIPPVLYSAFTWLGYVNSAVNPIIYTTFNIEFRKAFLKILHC
Method in brief: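 HEK293 cells stably expressing human DRD2, pre-treated with PDE inhibitor Ro20-1724 (0.1 mM final) and compound 10 min at room temperature, then stimulated with NKH477 (200nM […]) for 30 min. cAMP read by HTRF (665/620 nm).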

[20] = target: D(2) dopamine receptor (Homo sapiens) (UniProt P14416); test: Dopamine D2 receptor (DRD2) small molecule antagonists, cell-based qHTS assay (AID 1963595; active = well fitted inhibition curve with a large enough effect in the signal ratio in the repeat runs, with a control signal flat; the % refers to the signal ratio)
Method in brief: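 Human DRD2 antagonist qHTS measuring cAMP by HTRF. The cells are exposed to compound for 10 min, then to NKH477 (200 nM) and quinpirole (12 nM) for 30 min at RT, with Ro20-1724 (0.1 mM) present throughout.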

Structure (SMILES)	Potency [1]	Potency [2]	Potency [3]	Potency [4]	Potency [5]	Potency [6]	Potency [7]	Potency [8]	Potency [9]	Potency [10]	Potency [11]	Potency [12]	Potency [13]	Potency [14]	Potency [15]	Potency [16]	Potency [17]	Potency [18]	Potency [19]	Potency [20]
CC1CCC(=O)O1 (stereo not given)	inactive	inactive	inactive	inactive	inactive	inactive	inactive	inactive	inactive	inactive	inactive	inactive	inactive	inactive	inactive	inactive	inactive	inactive	inactive	inactive
COc1nc(NC(C)C)nc(NC(C)C)n1	inactive	inactive	inactive	inactive	inactive	inactive	inactive	inactive	inactive	inactive	inactive	inactive	inactive	inactive	inactive	inactive	–	inactive	inactive	inactive
O=C1CCCO1	inactive	inactive	inactive	inactive	inactive	inactive	inactive	inactive	inactive	inactive	inactive	inactive	inactive	14.6 µM (active) and inactive	inactive	inactive	–	inactive	inactive	inactive
CN(C)C(=O)Nc1cccc(C(F)(F)F)c1	inactive	inactive	inactive	inactive	inactive	inactive	inactive	inactive	inactive	inactive	inactive	inactive	inactive	inactive	inactive	inactive	–	inactive	inactive	inactive
c1ccc(C2CO2)cc1 (stereo not given)	inactive	inactive	inactive	inactive	inactive	inactive	inactive	inactive	inactive	inactive	inactive	4.8 nM (active) and inactive	inactive	inactive	inactive	inactive	inactive	–	inactive	inactive
O=C(O)C(Cl)Br (stereo not given)	inactive	inactive	inactive	inactive	inactive	inactive	inactive	inactive	inactive	inactive	inactive	inactive	inactive	inactive	inactive	inactive	inactive	inactive	–	inactive
O=Cc1ccccc1	inactive	inactive	inactive	inactive	inactive	inactive	inactive	inactive	inactive	inactive	inactive	inactive	inactive	inactive	inactive	inactive	inactive	inactive	inactive	inactive
